These results are taken from PubChem BioAssay (EPA / NIEHS).

In assay [1] the target is human Vitamin D Receptor (VDR), VDR (gene 7421) (UniProt P11473). The assay can be described thus: ATG_VDR_TRANS: Attagene TRANS-FACTORIAL HepG2 Assay for human Vitamin D Receptor (VDR) (AID 2283022; active = hit-call score of the fitted dose curve at least 0.9, where 1 is the maximum). In outline: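 HepG2 cells were transiently transfected with GAL4-UAS reporter units and a chimeric VDR-Gal4 construct, then dosed for 24 hours. Reporter mRNA was quantified by RT-PCR, fluorescent labeling, HpaI digestion and capillary electrophoresis; gain of signal analysed vs DMSO.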
human Vitamin D Receptor (VDR), VDR (gene 7421), sequence (P11473 whole entry, looked up, the tested form may be a part): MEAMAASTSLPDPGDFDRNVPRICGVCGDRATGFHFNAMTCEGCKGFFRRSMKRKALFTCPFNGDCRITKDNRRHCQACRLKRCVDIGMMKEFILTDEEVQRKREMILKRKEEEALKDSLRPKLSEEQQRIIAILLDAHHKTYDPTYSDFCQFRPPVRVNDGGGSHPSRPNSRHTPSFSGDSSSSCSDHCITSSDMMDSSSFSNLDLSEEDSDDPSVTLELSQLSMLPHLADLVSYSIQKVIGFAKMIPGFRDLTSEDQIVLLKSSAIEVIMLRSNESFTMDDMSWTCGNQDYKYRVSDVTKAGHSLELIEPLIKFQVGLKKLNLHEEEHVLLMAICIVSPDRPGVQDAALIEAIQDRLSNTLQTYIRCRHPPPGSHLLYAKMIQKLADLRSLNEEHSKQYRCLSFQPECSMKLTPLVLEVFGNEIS

The nature of assay [2]: BSK_3C_SRB: Viability Assessment in the BioMAP Diversity Plus: 3C Assay (AID 2283023).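 Also: fitted both ways against DMSO so a hit may be signal rise or drop.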 The settings on record: primary human endothelial cells (HUVEC). In outline: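 Human umbilical vein endothelial cells in the 3C system, treated 24 h. Total protein measured by 0.1% sulforhodamine B staining after 10% TCA fixation, read at 560 nm; bidirectional fit versus DMSO.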
Read-out in assay [3]: Matrix Metallopeptidase 1 (MMP1), MMP1 (gene 4312)
The assay can be described thus: BSK_BE3C_MMP1: BioMAP Diversity Plus: BE3C Assay for Matrix Metallopeptidase 1 (MMP1) Biomarker Activity (AID 2283024). The settings on record: primary human bronchial epithelial cells; actives raise or lower the signal. In outline:
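MMP1 signal, measured by ELISA after a 24 h chemical exposure of human primary bronchial epithelial cells, is analysed with bidirectional fitting using DMSO as negative control.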

A short description of assay [4]: BSK_3C_Vis: BioMAP Diversity Plus: 3C Assay for Morphology Visualization (AID 2283025).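 Also: fitted both ways so gain or loss versus DMSO counts.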 The note with it: primary human endothelial cells (HUVEC). In outline: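 Morphology read by light microscopy serves as a background control for the multiplexed 3C assay in human umbilical vein endothelial cells, taken 24 h after dosing, with DMSO as the negative control and bidirectional curve fitting.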

Read-out in assay [5]: Pselectin, SELP (gene 6403)
The assay can be described thus: BSK_4H_Pselectin: BioMAP Diversity Plus: 4H Assay for Pselectin Biomarker Activity (AID 2283026). The settings on record: primary human endothelial cells (HUVEC); actives raise or lower the signal. In outline:
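Endothelial primary cells (human umbilical vein) are dosed, incubated 24 h, and assayed for surface P-selectin by ELISA; responses in either direction are fitted relative to the DMSO negative control.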

A short description of assay [6]: BSK_4H_SRB: Viability Assessment in the BioMAP Diversity Plus: 4H Assay (AID 2283027).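 Also: cells exposed to compound for 24 h before staining.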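 As to AC50: curves fitted both ways versus DMSO so AC50 may be loss or gain.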 The note with it: primary human endothelial cells (HUVEC). In outline:
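Cytotoxicity read-out in primary human endothelial cells: after 24 h compound exposure, cells were TCA-fixed (10%), stained with 0.1% SRB and absorbance taken at 560 nm. Values fitted in both directions relative to DMSO.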

Assay [7] is described as follows: BSK_BE3C_SRB: Viability Assessment in the BioMAP Diversity Plus: BE3C Assay (AID 2283028).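 As to AC50: fitted both ways so AC50 may mark signal gain or loss versus DMSO.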 The note with it: primary human bronchial epithelial cells. In outline:
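Human bronchial epithelial primary cells in confluent culture, 24 h after chemical dosing; total protein by 0.1% SRB staining after 10% TCA fixation, read at 560 nm. Bidirectional fitting versus DMSO baseline.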

Read-out in assay [8]: Thrombomodulin, THBD (gene 7056)
The assay can be described thus: BSK_3C_Thrombomodulin: BioMAP Diversity Plus: 3C Assay for Thrombomodulin Biomarker Activity (AID 2283029). The note with it: primary human endothelial cells (HUVEC); actives raise or lower the signal. In outline: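 Endothelial cells from umbilical vein are dosed with test chemical and incubated 24 h. Thrombomodulin is then quantified by ELISA, with DMSO serving as negative control and activity baseline.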

Read-out in assay [9]: Urokinase-type plasminogen activator receptor (uPAR), PLAUR (gene 5329)
Briefly: BSK_4H_uPAR: BioMAP Diversity Plus: 4H Assay for Urokinase-type plasminogen activator receptor (uPAR) Biomarker Activity (AID 2283030). The settings on record: primary human endothelial cells (HUVEC); actives raise or lower the signal. In outline:
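Human umbilical vein endothelial cells in the 4H system, 24 h after chemical dosing. Cell-surface uPAR measured by ELISA, fitted in both directions versus DMSO; cytotoxicity checked by SRB total protein in parallel cultures.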

Read-out in assay [10]: Vascular endothelial growth factor receptor 2 (Homo sapiens) (UniProt P35968)
The assay can be described thus: BSK_4H_VEGFRII: BioMAP Diversity Plus: 4H Assay for Vascular endothelial growth factor receptor 2 (VEGFR2) Biomarker Activity (AID 2283031). The note with it: primary human endothelial cells (HUVEC); actives raise or lower the signal. In outline:
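Primary human umbilical vein endothelial cells (4H system), 24 h exposure; cell-surface VEGFR2 measured by ELISA. Bidirectional fitting versus DMSO; cytotoxicity checked in parallel by SRB total-protein staining.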

As usually defined, the AC50 is the concentration giving half of the maximal activity seen.

Inconclusive results are not listed. Active and inactive are the calls of the source. The calls were made as follows, unless noted: active = hit-call score of the fitted dose curve at least 0.9, where 1 is the maximum; inactive = score below 0.9.

With `c1ccc2ccccc2c1`, the outcome in [1], in [2], in assay [3], in assay [4], in assay [5] and in assay [6] was inactive. For the same molecule, the result in assay [7], in assay [8] and in [9] was inactive.

With `O=C(OCCCCCCOC(=O)c1ccccc1)c1ccccc1`, the molecule was classed as inactive in assay [1], in assay [2], in [3], in [4], in assay [5] and in assay [6]. The outcome in assay [7], in [8] and in [9] was inactive.

For `CCCC(=O)OCCC(C)C`, the molecule was called inactive in assay [1], in assay [2], in assay [3], in assay [4], in assay [5] and in assay [6]. In addition, the outcome in [7], in [8] and in [9] was inactive.

In the case of `CC(C)(c1cc(Br)c(O)c(Br)c1)c1cc(Br)c(O)c(Br)c1`, in assay [1], the outcome was inactive. Moreover, the AC50 is 29.6 µM (active) in [2]; 9.3 µM (active) in assay [3]; 37.8 µM (active) in assay [4]; 30.2 µM (active) in [5]; 28.7 µM (active) in [6]; 5.06 µM (active) in [7]. The AC50 was 8.15 µM (active) in assay [8] and 28.9 µM (active) in assay [9].

As to `CCCCCc1ccc(N)cc1`, the result in assay [1], in assay [3], in assay [4], in assay [5], in [7] and in assay [8] was inactive. For the same molecule, the values for the half-maximal activity concentration (AC50) in [2], in assay [6] and in [9] were 17.8 µM (active), 11.7 µM (active) and 7.58 µM (active), respectively.

For `COc1cccc([C@H](O)C2CCN(CCc3ccc(F)cc3)CC2)c1OC`, the outcome in assay [1], in assay [2], in assay [3], in [4], in [6] and in assay [7] was inactive. Moreover, the outcome in assay [8] and in assay [10] was inactive. Also, the AC50 in assay [5] is 6.42 µM (active); in assay [9], 0.228 µM (active).

On to `Cc1ccc(C(C)C)cc1`, for which the result in assay [1], in assay [2], in [3], in assay [4], in assay [5] and in assay [6] was inactive. Also, the outcome in [7], in assay [8] and in [9] was inactive.

Take `c1ccc(C[n+]2cccc3ccccc32)cc1`: the molecule was called inactive in assay [1], in [2], in assay [3], in assay [4], in assay [5] and in assay [6]. Also, the result in [7], in assay [8] and in assay [9] was inactive.

For `CCCOC(=O)c1cc(O)c(O)c(O)c1`, the result in [1], in [2], in [3], in assay [4], in assay [5] and in assay [6] was inactive. Moreover, the result in assay [7], in [8] and in [9] was inactive.

As to `Cc1cc(F)ccc1-c1cc(N2CC[C@@H](O)[C@H]2CO)ncc1N(C)C(=O)C(C)(C)c1cc(C(F)(F)F)cc(C(F)(F)F)c1`, the outcome in assay [1] and in assay [8] was inactive. For the same molecule, the concentration at half-maximal activity (AC50) in assay [2] is 9.17 µM (active); in assay [3], 14.5 µM (active); in assay [4] it was 10 µM (active); in assay [5], 7.66 µM (active); in assay [6] it was 11.9 µM (active); in [7], 12.9 µM (active). Moreover, in [9], the AC50 was 10.2 µM (active).

`COc1ccc2cc(S(=O)(=O)N[C@H](CC(=O)N[C@H](Cc3ccc(CN4[C@H](C)CCC[C@@H]4C)cc3)C(=O)N(C)C(C)C)c3ccc4c(c3)OCO4)ccc2c1`: the call in assay [1], in assay [3], in [7], in [8] and in assay [10] was inactive. Further, the AC50 in assay [2] is 20.8 µM (active); in assay [4], 5.55 µM (active); in assay [5], 10.8 µM (active); in assay [6], 19.1 µM (active); in assay [9] it was 19.1 µM (active).

In the case of `CC[C@H](NC(=O)c1cc(F)ccc1NS(=O)(=O)c1cccc2cccnc12)c1ccccc1`, the molecule was called inactive in assay [1], in [2], in assay [3], in assay [4], in [5] and in [6]. Further, the outcome in assay [7], in assay [8] and in [9] was inactive.

As to `CCN(Cc1cccc(S(=O)(=O)O)c1)c1ccc(C(=C2C=CC(=[N+](CC)Cc3cccc(S(=O)(=O)O)c3)C=C2)c2ccccc2S(=O)(=O)[O-])cc1`, the result in assay [1], in [2], in [3], in assay [4], in assay [5] and in [6] was inactive. Moreover, the result in [7], in assay [8] and in [9] was inactive.

Take `O=C(O)Cn1c(=O)n(Cc2ccc(Br)cc2F)c(=O)c2ccc(Cl)cc21`: the result in assay [1], in assay [2], in assay [3], in assay [4], in [5] and in assay [6] was inactive. The outcome in [7], in assay [8] and in assay [9] was inactive.

As for `O=C(O)Cc1cc(I)c(Oc2ccc(O)c(I)c2)c(I)c1`, the outcome in assay [1], in assay [2], in assay [5], in [6], in [7] and in assay [8] was inactive. Also, the figures for the concentration at half-maximal activity (AC50) in assay [3], in assay [4] and in [9] were 6.29 µM (active), 14.5 µM (active) and 23.3 µM (active), respectively.

As for `C[C@]12CC[C@@H]3c4ccc(O)cc4CC[C@H]3[C@@H]1CC[C@H]2O`, the molecule was called inactive in [1], in assay [3], in [5], in [7] and in assay [8]. Also, the half-maximal activity concentration (AC50) in [2] is 12.4 µM (active); in assay [4], 20.7 µM (active); in assay [6], 9.1 µM (active); in assay [9] it was 12.8 µM (active).

As to `NC(=O)c1nc(-c2cccc(-c3cc(F)ccc3OCC(F)(F)C(F)(F)F)c2)n[nH]1`, in assay [1], the molecule was called inactive. Also, the AC50 in assay [2] was 31.9 µM (active); in [3] it was 36.5 µM (active); in assay [4] it was 42.3 µM (active); in assay [5] it was 30.8 µM (active); in assay [6], 35.2 µM (active); in [7] it was 34.5 µM (active). The half-maximal activity concentration (AC50) in assay [8] was 11.7 µM (active); in assay [9], 22.6 µM (active).

In the case of `Cc1ccc2oc(CN(Cc3ccccc3)C(=O)Nc3c(F)cc(F)cc3F)c(-c3ccc(Cl)cc3)c2c1`, the outcome in assay [1], in assay [2], in [3], in assay [4], in [5] and in [6] was inactive. The result in [7], in [8], in assay [9] and in assay [10] was inactive.

In the case of `CN(C[C@@H](CC[N+]12CCC(C3CCCCC3)(CC1)CC2)c1ccc(Cl)c(Cl)c1)C(=O)c1cc(C(F)(F)F)cc(C(F)(F)F)c1`, the molecule was called inactive in assay [1] and in assay [8]. Further, the half-maximal activity concentration (AC50) in assay [2] is 12.9 µM (active); in assay [3] it was 23.5 µM (active); in [4], 13.3 µM (active); in [5], 29.2 µM (active); in [6], 16.5 µM (active); in assay [7], 13 µM (active). Moreover, the AC50 in assay [9] was 29.1 µM (active).
